# From PubChem
# The list is not random: actives were taken first. Their share in the collection is about 19%.
# IL-1B inflam inh: inhibitors of inflammasome signaling (IL-1 beta secretion); AID 743279; actives 4.7% (n = 360,000); activity change, % at 57.5 µM; THP-1 LPS/ATP IL-1B secretion, AlphaLISA, 16 h; active compounds read low; in the data active = activity change below about -50%; inconclusive = mostly about -30% to -49%
#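 Secreted IL-1B measured by AlphaLISA bead assay after 16 h compound exposure of THP-1 cells; compounds (final up to 57.5 uM) added 1 h before LPS (250 ng/mL) and ATP (1.25 mM) stimulation; lower signal means less secretion.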
# TDP1 cell noCPT: qHTS for Inhibitors of human tyrosyl-DNA phosphodiesterase 1 (TDP1): qHTS in cells in absence of CPT | Potency, µM (doses to about 46.2 µM), inactives show top-dose activity change, negative = growth inhibition, actives largely listed as inhibitors | actives 15% (n = 420,000) | DT40 Tdp1-/- hTDP1 cells, no CPT, ATP luminescence, 48 h; note: potency is the fitted concentration of half-maximal effect; nearly all actives have a fitted effect of over 55% in size
#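 Cells were dispensed at 400 per well, compounds added by pin tool, plates incubated ≥48 hr at 37 °C, then CellTiter-Glo added for 30 min at room temperature before luminescence reading. Line: DT40 Tdp1-/- complemented with hTDP1; camptothecin omitted.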
# ELG1 repair inh: ELG1-dependent DNA repair inhibition. HEK293T ELG1-luciferase reporter, luminescence, 16 h; DNA damage induced by 5-fluorouridine. Potency, µM (titrated, usually from 46.1 µM), for the others: at the top dose activity change, negative = inhibition, most hits filed as inhibitors. actives 2.3% (n = 330,000); note: potency is the fitted concentration of half-maximal effect; nearly all actives have a fitted effect of over 55% in size
#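 Reporter activity after DNA damage by 5-fluorouridine is monitored. Compound-treated cells incubate 16 hr at 37 °C, then ONE-Glo is added for 30 min before luminescence reading.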
# DT40 TDP1 CPT: growth inhibition of DT40 Tdp1-/-;hTDP1 cells with camptothecin (screen for TDP1 inhibitors); AID 686979; Potency, µM (series often up to 46.2 µM), for the others: top-dose activity change, negative = growth inhibition, hits mostly inhibitors; actives 12% (n = 420,000); chicken DT40 Tdp1-/-;hTDP1 cells + 20 nM CPT, ATP luminescence, 48 h; note: potency is the fitted concentration of half-maximal effect; nearly all actives have a fitted effect of over 55% in size
#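 Chicken DT40 Tdp1-/- cells stably complemented with human TDP1 were seeded at 400 cells/well in medium containing 20 nM camptothecin, exposed to pin-transferred compounds, and grown at 37 °C for at least 48 hr. Viability was read as ATP luminescence.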
# TDP1 inh: inhibitors of human tyrosyl-DNA phosphodiesterase TDP1 | recombinant TDP1, AlphaScreen DNA substrate cleavage | AID 485290 | actives 0.28% (n = 350,000) | Potency, µM (titrated, usually from 130 µM), without a hit: top-dose activity change, negative = inhibition, hits mostly inhibitors; note: potency is the fitted concentration of half-maximal effect; nearly all actives have a fitted effect of over 40% in size
# Target sequence (Q9NUW8 whole entry, looked up): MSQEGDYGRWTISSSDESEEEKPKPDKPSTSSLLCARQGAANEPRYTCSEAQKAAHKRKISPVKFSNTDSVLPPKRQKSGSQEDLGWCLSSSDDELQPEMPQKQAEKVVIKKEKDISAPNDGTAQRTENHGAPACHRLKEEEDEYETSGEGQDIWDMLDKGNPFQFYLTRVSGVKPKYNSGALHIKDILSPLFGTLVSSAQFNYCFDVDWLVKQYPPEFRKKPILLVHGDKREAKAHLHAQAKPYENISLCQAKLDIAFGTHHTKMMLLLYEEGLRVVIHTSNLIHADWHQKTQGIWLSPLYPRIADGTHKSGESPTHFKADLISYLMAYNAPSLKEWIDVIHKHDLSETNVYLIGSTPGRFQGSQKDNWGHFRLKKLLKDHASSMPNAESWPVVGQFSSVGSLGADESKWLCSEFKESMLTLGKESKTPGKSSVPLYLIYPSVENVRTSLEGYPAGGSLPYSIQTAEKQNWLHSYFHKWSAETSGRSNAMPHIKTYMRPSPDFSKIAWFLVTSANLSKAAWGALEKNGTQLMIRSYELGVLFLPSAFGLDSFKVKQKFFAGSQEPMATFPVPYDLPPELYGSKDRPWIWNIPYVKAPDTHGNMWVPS
#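 Recombinant human Tdp1 (E. coli-expressed, 1 nM final) preincubated with compounds 15 min at room temperature, then 5'-biotin/3'-phosphotyrosine-FITC DNA substrate (15 nM final) added for 5 min. AlphaScreen beads (10 ug/ml final) added 10 min; cleavage lowers signal.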
# Giardia kill: kills Giardia lamblia. Giardia lamblia trophozoite viability. activity change, % at 7.66 µM, hits read low. actives 0.15% (n = 340,000). AID 540267; in the data active = activity change below about -80%; inconclusive = between about -30% and that limit;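 note: parasites exposed to compound for two days anaerobically before the ATP read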
#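 Trophozoite viability was measured as ATP-dependent luminescence, read 15-30 min after reagent addition. Before that, parasites at 100 cells/well were exposed to compounds for 48 h, anaerobically, at 37 deg C.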
# Numbers without * were called inactive; ? = inconclusive; . = no result shown; [ ] = remark or other dose. Unless noted, calls come from the whole dose curve; as a rule, active = well fitted curve in the direction sought with a large enough effect; inconclusive = small, poorly fitted or top-dose-only effect, or another doubt; inactive = no such curve, though single readings can be large; an effect the other way counts as inactive or inconclusive. % is set by controls: 0 for no effect and ±100 for the full control effect.
SMILES,IL-1B inflam inh,TDP1 cell noCPT,ELG1 repair inh,DT40 TDP1 CPT,TDP1 inh,Giardia kill
CSc1ccccc1C(=O)C1CCCN(Cc2c(C)n(C)n(-c3ccccc3)c2=O)C1 (stereo not given),-4,29µM*,3%,?,0%,50
CN(C)C(=O)CCC(=O)N1CCCC(C(=O)c2ccc3c4c(cccc24)CC3)C1 (stereo not given),-8,15µM*,?,?,0%,-5
CCCCCn1c(CNC(=O)c2cccs2)nc2ccccc21,-54*,?,?,?,8%,0
O=C(CSc1nc(=O)n(CCCN2CCOCC2)c2c1CCCC2)Nc1ccc(Cl)cc1,-17,-16%,-29%,-22%,4%,9
Cc1occc1C(=O)N1CCC2(CCCN(Cc3ccc(F)c(F)c3)C2)C1 (stereo not given),-25,16µM*,18%,15µM*,6%,19
CCN(CC)S(=O)(=O)c1nnc(NC(=O)COc2cccc(C)c2)s1,.,-6%,.,-15%,4%,.
CS(=O)(=O)N1CCC2(CCN(Cc3ccncc3)CC2)CC1,.,-27%,.,-24%,.,.
Cn1cc(S(=O)(=O)c2ccccc2)c(=O)c2cc(F)c(N3CCN(c4ccccc4)CC3)cc21,.,?,.,?,2%,.
COC(=O)[C@H]1C[C@H](OC(=O)NC2CCCC2)[C@@]2(O)CN(S(=O)(=O)c3ccc(C)cc3)CC2[C@H]1C(=O)OC (stereo not given in full),-18,-28%,.,-11%,.,.
CC(=O)Nc1ccc(S(=O)(=O)N2CCN(c3cc(C(F)(F)F)ccn3)CC2)cc1,-10,16µM*,?,18µM*,0%,2
COc1ccc(-c2oc3ncn4nc(-c5ccccc5OC)nc4c3c2-c2ccc(OC)cc2)cc1,.,-16%,.,-1%,2%[12.3 µM],.
Cc1ccc(-c2nnc(Nc3cccc(Cl)c3)c3ccccc23)cc1S(=O)(=O)N1CCCCC1,.,-22%,.,?,-1%[12.3 µM],.
C=CCOC(=O)C1C(=O)CC(C)(O)C(C(=O)OCC=C)C1c1ccc(N(C)C)cc1 (stereo not given),-3,-4%,-5%,-11%,0%,-14
COc1ccc(CCNC(=O)CCCn2c(=O)c3cccn3c3ccc(F)cc32)cc1OC,.,12µM*,.,15µM*,3%,.
CCCN(C(=O)Cc1nc(-c2ccc(OC)cc2)no1)c1ccccc1C,.,?,.,21µM*,-3%,.
CCOC(=O)[C@]12CCCC=C1N(CCc1ccc(OC)c(OC)c1)C(=O)[C@H](CC(=O)NCc1ccccc1)C2,?,13µM*,.,16µM*,.,.
CC(C)NC(=O)OC1CC2CC1[C@H]1CCCCN1C2=O (stereo not given in full),33,-9%,.,4%,.,.
CCOC(=O)C1=NN(C(C)=O)C2(CC(=O)N(c3cccc(C)c3)C2=O)C1 (stereo not given),33,-26%,-2%,?,0%,-12
N#CCCn1cc(/C=N/O)c(-c2ccc(-c3ccccc3)cc2)n1,-19,?,?,23µM*,5%,-4
Cc1c(Cl)cccc1S(=O)(=O)Nc1ccnn1C,23,-6%,-12%,-1%,4%,10
Cc1oc(-c2cccc(Cl)c2)nc1CN1CCC(C(=O)NCCCN2CCN(c3ccccc3F)CC2)CC1,.,3.7µM*,.,2.9µM*,5%,.
CC(C)c1ccc(OCCCN2CCCC2)cc1,11,-15%,28%,?,.,-14
O=C(c1cccc(F)c1)N1CCC2(CC1)CCN(c1cccc(-c3ccccc3)c1)CC2,.,16µM*,.,?,.,.
CCCn1c(=NC(=O)c2ccco2)c(C(=O)OCC)cc2c(=O)n3ccccc3nc21,?,?,1%,?,0%,0
C/C(=N\NC(N)=S)C1=CCC2C3CC[C@H]4CC(O)CC[C@]4(C)C3CC[C@]12C (stereo not given in full),-52*,5.2µM*,-5%,18µM*,.,2
SMILES,IL-1B inflam inh,TDP1 cell noCPT,ELG1 repair inh,DT40 TDP1 CPT,TDP1 inh,Giardia kill
O=C(Nc1cccc(-n2cnnn2)c1)c1cc2ccccc2o1,-29,-26%,-3%,-26%,4%,14
CC12CCC3C(CCC4CC(O)CCC43C)C1CC=C2c1ccccc1 (stereo not given),.,.,.,.,10%,.
Cc1ccc(CNc2nc(CN3CCSCC3)nc3ccccc23)o1,.,?,.,1%[9.04 µM],.,.
Cc1c(Cl)cccc1NC(=O)Cn1c(=O)nc(-c2ccccc2)c2ccccc21,.,16µM*,.,?,6%,.
CC(C)Cc1ccc(C(C)C(=O)Nc2ccccc2O)cc1 (stereo not given),-95*,8.2µM*,5.8µM*,8.2µM*,.,-16
Cc1ccc2oc(=O)c3cc(C(=O)N(Cc4ccccc4)C(C)C)sc3c2c1,.,21µM*,.,18µM*,-5%,.
O=C(COc1ccccc1C(=O)OCC(=O)N1CCOCC1)Nc1ccc(Br)cc1,.,14µM*,.,16µM*,.,.
CC(Oc1ccccc1)C(=O)NCC1Cc2cc(F)cc(-c3ccccn3)c2O1 (stereo not given),.,-22%,.,10%[9.04 µM],.,.
CCCSc1nnc(CSc2ncccn2)n1C,16,9%,?,5%,2%,-7
CCn1nnc(-c2ccccc2NC(=O)c2cc(OC)c(OC)c(OC)c2)n1,8,15µM*,16µM*,?,7%,-7
Cc1nc2cnc(N3CCOCC3)nc2n(CCC#N)c1=O,.,-12%,.,?,.,.
C[C@H]1CN([C@@H](C)CO)C(=O)c2cc(C#Cc3cccnc3)cnc2O[C@H]1CN(C)Cc1ccc(F)cc1,-8,?,.,?,.,.
Nc1ncncc1-c1ccc([N+](=O)[O-])cc1,-2,?,1%,16µM*,2%,-10
Cc1ccc(C)c(N2CCN(C(=O)c3cnn(-c4ccccc4Cl)c3C3CCN(C(=O)OC(C)(C)C)CC3)CC2)c1,.,13µM*,.,13µM*,0%,.
O=C(Cc1ccccc1Cl)NO,.,?,.,-1%,.,.
CCOc1ccc2c(c1)sc(N)[n+]2Cc1cc(C)cc2cccnc12,-92*,1µM*,?,1µM*,4%,13
Cc1nn(CCC#N)c(N)c1C1(O)C(=O)Nc2c(Cl)cc(Cl)cc21 (stereo not given),134,3.7µM*,12%,16µM*,-3%,-25
O=C(Nc1cccc(F)c1)C1CCN(C(=O)N2CCOc3ccccc32)CC1,-26,?,0%,?,.,-8
